Luc counter = blocks Kinase-Glo luciferase, a counter-screen artifact. Potency, µM (doses to about 38.3 µM), for the others: at the highest dose activity change, negative = inhibition, most hits filed as inhibitors. Kinase-Glo luciferase, ATP luminescence, 8 min. Q27757. AID 1379. 0.28% of 200,000 active; also: % is scaled to controls: 0 for no effect and ±100 for the full control effect; nearly all actives have a fitted effect of over 60% in size
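Light output from Kinase-Glo luciferase with luciferin and 10 uM ATP in 50 mM imidazole pH 7.2, KCl, MgCl2, Tween 20, BSA; compound pin-delivered, 8-min ambient incubation, then luminescence read.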
SMN2 splice enh = increases expression of the SMN2 splice variant. HEK293 SMN2-luciferase splicing reporter, luminescence, 30-36 h. Potency, µM (series often up to 46.1 µM), for inactives: top-dose activity change, positive = activation, actives largely listed as activators. 2.8% of 210,000 active. AID 1458; also: % of control where 0% means no effect; nearly all actives have a fitted effect of over 55% in size
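qHTS luciferase splicing reporter: luminescence rises when SMN2 exon 7 is included in transfected HEK293 cells. Compound exposure lasted 30-36 h at 37C, with 4.5 mM final sodium butyrate as control, followed by a ONE-Glo read.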
ELG1 genotoxic = inducers of genotoxicity in HEK293T ELG1-luciferase cells; Potency, µM (doses to about 46 µM), for inactives: at the top dose activity change, positive = activation, usual class: activators; 1.3% of 330,000 active; HEK293T ELG1-luciferase reporter, luminescence, 16 h; also: % of control where 0% means no effect; nearly all actives have a fitted effect of over 60% in size
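Screening used a luciferase reporter fused to human ELG1 in HEK293T cells. Luminescence was read on a CCD plate imager after 16 hr exposure and 30 min ONE-Glo incubation.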
FLuc counter = firefly luciferase modulation, counter-screen for miR-21 project | P08659 | purified FLuc, Km substrates, luminescence inhibition | Potency, µM (series often up to 57.5 µM), without a hit: at the top dose activity change, negative = inhibition, most hits filed as inhibitors | 6.9% of 360,000 active | AID 588342;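 also: plate controls were vehicle for no effect and reference inhibitor for full effect; nearly all actives have a fitted effect of over 55% in size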
Target sequence (P08659 whole entry, looked up): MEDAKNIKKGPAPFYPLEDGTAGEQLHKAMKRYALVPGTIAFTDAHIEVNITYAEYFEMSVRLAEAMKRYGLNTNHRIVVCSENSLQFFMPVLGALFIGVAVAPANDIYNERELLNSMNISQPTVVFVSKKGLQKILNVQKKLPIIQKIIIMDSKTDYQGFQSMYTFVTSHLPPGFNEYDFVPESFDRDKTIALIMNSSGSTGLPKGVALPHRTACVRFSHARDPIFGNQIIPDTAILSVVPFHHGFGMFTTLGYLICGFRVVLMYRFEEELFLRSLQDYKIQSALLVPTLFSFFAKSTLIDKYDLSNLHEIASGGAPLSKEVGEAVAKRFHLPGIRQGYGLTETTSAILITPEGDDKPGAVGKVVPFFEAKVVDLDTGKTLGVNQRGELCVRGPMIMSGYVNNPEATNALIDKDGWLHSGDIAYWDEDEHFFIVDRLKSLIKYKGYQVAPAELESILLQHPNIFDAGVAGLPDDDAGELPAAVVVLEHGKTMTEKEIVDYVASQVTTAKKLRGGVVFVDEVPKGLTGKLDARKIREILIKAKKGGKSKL
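Purified P. pyralis luciferase, 10 nM final, with Km-level 10 uM D-luciferin and 10 uM ATP in 50 mM Tris acetate pH 7.5, 10 mM Mg acetate, 0.01% Tween-20, 0.05% BSA; 6-point qHTS titration about 60 µM downward; luminescence read.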
NPC1 promoter act = activates the NPC1 promoter; Huh7 NPC1 promoter luciferase reporter, 24 h; Potency, µM (series often up to 9.22 µM), inactives show at the highest dose activation, hits mostly activators; 2.4% of 320,000 active; AID 485313; also: % of control where 0% means no effect; nearly all actives have a fitted effect of over 60% in size
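NPC1 promoter–luciferase Huh7 cells; 24 h compound; luminescence.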
Rab9 prom act = activates the Rab9 promoter; Huh7 Rab9 promoter-luciferase reporter, luminescence, 24 h; Potency, µM (series often up to 9.22 µM), for the others: at the highest dose activation, negative = inhibition, actives largely listed as activators; 2.8% of 320,000 active; also: % of control where 0% means no effect; nearly all actives have a fitted effect of over 60% in size
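Luminescence from Amplite-detected luciferase (10 minutes, ambient) reports Rab9 promoter activation. Before that, stable Rab9-luciferase Huh7 cells (1500/well, reduced-serum OP-MEM I plus 10% FBS) were exposed to compound for 24 hours at 37C.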
Active calls of the source: *; ? = inconclusive; . = no result shown; ! = not confirmed by another sample; [ ] = remark or other dose. A selection: hits, their analogues and other compounds. The true share with any hit is near 7.3%. Calls follow the shape of the dose curve; as a rule, active = well fitted curve in the direction sought with a large enough effect; inconclusive = small, poorly fitted or top-dose-only effect, or another doubt; inactive = no such curve, though single readings can be large; an effect the other way counts as inactive or inconclusive. Potency is read from the fitted curve at half-maximal effect.

SMILES | Luc counter | SMN2 splice enh | ELG1 genotoxic | FLuc counter | NPC1 promoter act | Rab9 prom act
c1cc(OCC2CO2)cc(OCC2CO2)c1 (stereo not given) | . | -56.6% | . | . | . | .
COc1ccc(/C=N/N=C(/N)N[N+](=O)[O-])c(OC)c1 | 2.9% | -4.6% | 13.2% | ? | 8.4% | 8.7%
CC(C)c1ccc(-n2c(O)c(/C=N/NC(=O)c3ccccc3O)c(=O)[nH]c2=S)cc1 | . | . | -0.3% | 26.9µM* | 4.9% | 1.7%
c1ccc(CN2CCc3nc4ccccc4cc3C2)cc1 | . | . | ? | 12µM* | ? | ?
C[C@@H]1CC[C@@H]2N(C1)C[C@H]1[C@@](O)([C@H](O)C[C@]3(O)[C@H]4CC[C@H]5[C@]6(O)O[C@]4(C[C@]13O)[C@@]5(C)CC[C@@H]6O)[C@@]2(C)O | -1.5%[7.66 µM] | -6.8%[9.22 µM] | . | . | . | .
Cc1cc(C)n(-c2ccc(NN=C(C#N)C#N)cc2)n1 | . | . | -4.5% | 15.1µM* | -1.0% | -1.5%
O=C(c1ccc(CNS(=O)(=O)c2ccccc2)cc1)N1CCC2(CC1)OCCO2 | 0.6% | -38.2% | ? | ? | ? | 3.55µM*
ClCC[N+]12CC[N+](CCCl)(CC1)C2 (tested in a mixture with another compound) | -6.5%[7.66 µM] | 13.9%[9.22 µM] | . | . | . | .
Clc1ccc(C(c2ccccc2Cl)C(Cl)(Cl)Cl)cc1 (stereo not given) | . | -1.1% | . | . | . | .
CC(=O)Nc1ccccc1C(=O)OCC(=O)c1ccc2c(c1)OCCO2 | . | . | 11.0% | 0.757µM* | ? | 3.55µM*
C[C@@]12CC[C@H]3[C@H](CCC4=CC(=O)CC[C@H]43)[C@H]1CC[C@H]2OC1(O)C(=O)c2ccccc2C1=O | -0.6%[7.66 µM] | 5.9%[9.22 µM] | . | . | . | .
CN(C)C(=O)Oc1ccc2c(c1)O/C(=C\c1cccc(Cl)c1)C2=O | . | . | 13.0% | 26.9µM* | ? | ?
C[C@H]1C2C=C[C@H]1[C@@H](C(=O)O)[C@@H]2c1c2ccc(=O)c(O)c-2oc2c(O)c(O)ccc12 | -8.0%[7.66 µM] | -3.0%[9.22 µM] | . | . | . | .
CNC(=O)[C@@H]1C[C@H]1[C@@H](NP(=O)(c1ccccc1)c1ccccc1)c1ccccc1 | -0.1% | 12.6µM* | . | . | . | .
CC1CN(CC(=O)c2ccccc2Cl)CC(C)O1 (stereo not given) | . | . | 1.0% | -16.6% | -0.7% | -3.5%[1.84 µM]
O=C(O)/C=C\c1ccc[c]([Sb])c1 | -5.1%[7.66 µM] | -13.6%[9.22 µM] | . | . | . | .
N/C(=N\N=C/c1ccc(-c2ccc(O)c(C(=O)O)c2)o1)N[N+](=O)[O-] | -16.4% | 1.1% | 1.5% | 26.9µM* | -3.7% | 5.9%
c1ccc2c(CN3CCCCCC3)c[nH]c2c1 | -0.8% | . | ? | 16.9µM* | 25.4% | ?
N#CS.N=C=S.N=C=S.[Cu].[NH2-].[NH2-].[NH2-].[NH2-].c1ccc2ncccc2c1 | -2.2%[7.66 µM] | -8.6%[9.22 µM] | . | . | . | .
Cc1cc(N2CCCCC2)nc2ccc(NC(=O)CCC(=O)N3CCN(c4cccc(Cl)c4)CC3)cc12 | . | -12.9% | . | ? | . | .
CC(C)c1ccc(N=Nc2c(O)[nH]c(=O)[nH]c2=O)cc1 | . | . | ? | 2.39µM* | ? | ?
Cc1c(OCC(F)(F)F)ccnc1CS(=O)c1nc2ccccc2[nH]1 (stereo not given) | -5.6% | -9.8% | 13.3% | 13.5µM*! | 2.82µM* | 3.98µM*
CC(=O)n1cc(C=C2C(=O)NC(=O)NC2=O)c2ccccc21 | . | . | 0.7%[9.26 µM] | 15.1µM* | -2.8% | 0.9%
O=C(c1ccc(CNS(=O)(=O)c2ccc(Br)cc2)cc1)N1CCC2(CC1)OCCO2 | -2.4% | -31.9% | -4.7% | 6.3% | -3.0% | -5.8%
Cc1ccc(-n2c(O)c(/C=N/NC(=O)c3ccncc3)c(=O)[nH]c2=O)cc1C | -0.1% | ? | 4.2% | 0.0% | 0.1% | -6.1%
COC(=O)c1ccccc1N | . | -13.2% | . | . | . | .
O=C(CSc1ccccc1)N1CCC2(CC1)OCCO2 | -1.0% | 12.6µM* | 10.3µM* | ? | ? | ?
O=C1/C(=C/c2ccc(F)cc2)Oc2cc(OC(=O)N3CCOCC3)ccc21 | . | . | 4.1% | 5.36µM* | 26.8% | 21.9%
Cc1cc(N2CCOCC2)nc2ccc(NC(=O)CCC(=O)N3CCC4(CC3)OCCO4)cc12 | . | . | 12.4% | 15.1µM* | 25.9% | 18.9%

Bioassay records: PubChem, National Center for Advancing Translational Sciences (NCATS)
